# “And” between values parts separate entries of the source, which are not always exact repeats. Identical values can stand only once. Unmarked numbers belong to inactive results. Records with an inconclusive call do not appear. Where a call stands in place of a potency, no number is given. The source made the active and inactive calls. Unless noted, the call rests on the fitted dose curve; in most records, active means well fitted curve in the direction sought with a large enough effect; inconclusive means small, poorly fitted or top-dose-only effect, or another doubt; inactive means no such curve, though single readings can be large; an effect the other way counts as inactive or inconclusive.
# Tests used:
# [1] = Cell Viability - BJ (AID 421; calls by dose curve;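 further: potency means the concentration at half of the fitted maximal effect; cells exposed to compound for 40 hours at 37 °C before readout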); settings: BJ fibroblast viability, qHTS
# Procedure, shortened: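 Luminescent ATP signal (CellTiter-Glo, 20 min at room temperature) served as the read-out of viable BJ cells after 40 hours of compound treatment. Responses were scaled between DMSO and 100 uM tamoxifen, and AC50 values were obtained by Hill modeling.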
# [2] = Cell Viability - MRC5 (AID 434; calls by dose curve;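 further: potency means the concentration at half of the fitted maximal effect; cells exposed to compound for 40 hours at 37 °C; potency reflects cytotoxicity seen as loss of intracellular ATP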); settings: MRC5 lung fibroblast viability, qHTS
# Procedure, shortened: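 qHTS cytotoxicity in human lung fibroblast MRC5 cells; 40 hr treatment, 37 °C; cellular ATP by luciferase luminescence; DMSO = 0%, 100 uM tamoxifen = 100% inhibition; Hill-fit AC50.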
# [3] = Cellular Toxicity (caspase-3) HepG2 (AID 654); settings: HepG2 caspase-3 activation, luminescence; series mostly up to 92.2 µM;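 further: cells exposed to compound for 16 hours before reading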
# Procedure, shortened: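 Cells plated 5 hr at 37 °C, compound added, incubated 16 hr at 37 °C. Caspase-Glo 3/7 reagent followed, 20 min at room temperature, then luminescence read. Activation scored as signal increase; AC50 from Hill fit.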
# [4] = Cellular Toxicity (caspase-3) Jurkat (AID 655); settings: Jurkat caspase-3 activation, luminescence; caspase-3 activation: at 92.2 µM (top of the series), DMSO = 0%, tamoxifen = 100%;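 further: cells exposed to compound for 16 h at 37 °C before reading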
# Procedure, shortened: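 Jurkat cells (5000/well) in complete medium were treated with compounds for 16 hr at 37 °C, then Caspase-Glo 3/7 luminescence was read after 20 min at room temperature. Data normalized to DMSO (basal) and 100 uM tamoxifen (100%); AC50 from Hill fit.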
# [5] = Cellular Toxicity (caspase-3) SHSY5Y (AID 657); settings: SH-SY5Y caspase-3 activation; series mostly up to 91.7 µM
# Procedure, shortened: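 SH-SY5Y human neuroblastoma cells (1500/well) were treated with compounds for 16 h at 37 °C, then Caspase-Glo 3/7 luminescence was read after 1 h at room temperature. Data normalized to DMSO and 10 uM staurosporine; AC50 from Hill fits.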
# [6] = Cellular Toxicity (caspase-3) BJ (AID 658); settings: BJ fibroblasts, luminescence; Potency: caspase-3 activation; series mostly up to 91.7 µM
# Procedure, shortened: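 Readout: Caspase-Glo 3/7 luminescence increase in BJ cells after 16 hr treatment at 37 °C. Staurosporine and tamoxifen served as positive controls; AC50 values came from Hill modelling of data normalized to DMSO and 10 uM staurosporine.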
# [7] = Cellular Toxicity (caspase-3) MRC-5 (AID 659); settings: MRC-5 cells, luminescence, normalized: DMSO 0%, 10 µM staurosporine 100%; series mostly up to 91.7 µM
# Procedure, shortened: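 Concentration-dependent caspase 3/7 activation is measured in human normal lung fibroblasts (MRC-5) following 16-hour treatment. AC50 values come from standard Hill-equation modeling of luminescence normalized to DMSO and 10 uM staurosporine.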
# [8] = Cellular Toxicity (caspase-3) Mesangial (AID 660); settings: mesangial cells, normalized: DMSO 0%, 100 µM tamoxifen 100%; series mostly up to 91.7 µM;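 further: combined caspase 3 and 7 activity read by Caspase-Glo luminescence; cells exposed to compound for 16 h before the caspase read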
# Procedure, shortened: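 Mesangial cells, 1000/well, 5 h settle at 37 °C; compound 16 h, 37 °C; Caspase-Glo 3/7 reagent 20 min RT; luminescence. Norm.: DMSO = 0%, tamoxifen 100 uM = 100%. AC50, Hill fit.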
# [9] = Cellular Toxicity (caspase-3) SK-N-SH (AID 661); settings: SK-N-SH caspase-3 activation, qHTS, DMSO as zero, staurosporine as full; series mostly up to 91.7 µM
# Procedure, shortened: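 Human neuroblastoma SK-N-SH, 1500 cells/well, 5 hr pre-incubation, then compound 16 hr, 37 °C. Caspase-Glo 3/7 reagent, 1 hr RT, luminescence. Norm. to DMSO/10 uM staurosporine; Hill-fit AC50.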
# [10] = Cellular Toxicity (caspase-3) Hek293 (AID 664); settings: HEK293 caspase-3 activation, DMSO = 0%, 100 µM tamoxifen = 100%; at 92.2 µM (top of the series);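 further: cells exposed to compound for 16 h at 37 °C before readout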
# Procedure, shortened: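 Cells plated, 5 hr at 37 °C; compounds added; 16 hr at 37 °C; Caspase-Glo 3/7 reagent, 20 min RT; luminescence read. Activation expressed relative to DMSO and 100 uM tamoxifen, AC50 by Hill model.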
# [11] = Cellular Toxicity (caspase-3) Renal Proximal Tubule (AID 667); settings: renal proximal tubule cells, primary cells freshly taken from rat; Potency: caspase-3 activation; series mostly up to 91.7 µM;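 further: cells exposed to compound for 16 hours at 37 °C before detection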
# Procedure, shortened: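 Primary rat proximal tubule cells, 1000/well, 5 h plating at 37 °C, then compound 16 h at 37 °C. Caspase-Glo 3/7 reagent, 1 h RT, luminescence. Normalized to DMSO (basal) and 10 uM staurosporine (100%); Hill-fit AC50.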
# [12] = MultiTox-Fluor Cytotoxicity Assay - LYMP1-001 - Dead Cells (AID 946); settings: LYMP1-001 lymphoblastoid cells, dead-cell protease fluorescence; series mostly up to 92.2 µM
# Procedure, shortened: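 AC50 from Hill fit of concentration-response; data normalized to DMSO (basal) and 15 uM tetraoctylammonium bromide (100%). LYMP1-001 lymphoblastoid cells, 2500/well, 16 hr compound at 37 C; dead-cell protease fluorescence, Ex/Em 485/520.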
# [13] = Cell Viability - LYMP1-002 - Assay at 16 hr (AID 948); settings: LYMP1-002 lymphoblastoid cell viability; series mostly up to 92.2 µM
# Procedure, shortened: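 Human lymphoblastoid cells (LYMP1-002), 2500/well, were preincubated 5 hr at 37 C, then exposed to compounds for 16 hr at 37 C in complete medium. Cellular ATP was read by CellTiter-Glo luminescence after 30 min at room temperature; AC50 from Hill fits.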
# [14] = MultiTox-Fluor Cytotoxicity Assay - LYMP1-002 - Live Cells (AID 955); settings: LYMP1-002 lymphoblastoid live-cell protease fluorescence viability; series mostly up to 46.1 µM
# Procedure, shortened: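 Read-out is live-cell protease activity (cell-permeant GF-AFC substrate, fluorescence Ex/Em=405/510), where a decrease indicates acute toxicity. Human lymphoblastoid cells were treated 16 hours at 37 C in a concentration series, and AC50 values came from standard Hill modelling.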
# [15] = Cell Viability - LYMP1-003 - Assay at 24 hr (AID 963); settings: LYMP1-003 lymphoblastoid cell viability; series mostly up to 92.2 µM
# Procedure, shortened: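 Cells seeded at 2500/well, 5 hr at 37 C; compounds added; 24 hr at 37 C; CellTiter-Glo added, 30 min room temperature; luminescence read. Decrease in ATP taken as cytotoxicity, AC50 from Hill modelling.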
# [16] = Cell Viability - LYMP2-026 (AID 989); settings: LYMP2-026 lymphoblastoid cell viability, qHTS; series mostly up to 92.2 µM;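 further: cells exposed to compound for 24 h at 37 °C; nearly all actives have a fitted effect of over 50% in size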
# Procedure, shortened: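 Luminescent ATP signal (CellTiter-Glo, 30 min room temperature) measures viable lymphoblastoid cells after 24 hr compound treatment at 37 C. Decreased ATP reflects acute toxicity; AC50 values come from Hill-equation modeling.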
# [17] = Cell Viability - LYMP1-002 - Assay at 24 hr (AID 993); settings: LYMP1-002 lymphoblastoid cells viability; series mostly up to 92.2 µM
# Procedure, shortened: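 Cells plated 2500/well, 5 hr 37 C; compounds added, 24 hr 37 C; CellTiter-Glo added, 30 min RT; luminescence read. Tetraoctylammonium bromide positive control. Hill-equation AC50.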
# [18] = qHTS Assay for Identification of Small Molecule Inducers of Hypoxia Response (AID 2120; active means well fitted curve in the direction sought with a large enough effect in the signal ratio, with a control signal flat, not every such curve was filed as active; the % refers to the signal ratio); settings: hypoxia response reporter cells, beta-lactamase ratio readout; series mostly up to 104 µM
# Procedure, shortened: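 ME-180 HRE-bla cells plated in Opti-MEM/0.5% dialyzed FBS, rested 4-5 h, then dosed with compound titrations by pin tool. After 17 h at 37 degrees C, CCF4 dye loaded 2.5 h at RT; 460/530 nm ratio gave %Activity and AC50.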
# [19] = molecular target: Peroxisome proliferator-activated receptor alpha (Homo sapiens) (UniProt Q07869); experiment: qHTS assay for small molecule agonists of the peroxisome proliferator-activated receptor alpha (PPARalpha) signaling pathway (AID 651778); settings: PathHunter PPARalpha complementation, chemiluminescence, 6 h; max response: active compounds read high
# Procedure, shortened: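 Chemiluminescence from complemented enzyme reported PPARalpha activation in cells after 6 hr of compound treatment at 37 C. The detection reagent was incubated for 60 min at room temperature, and compounds were scored as agonists.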
# [20] = qHTS assay for cell viability of the p53RE-bla HCT-116 cell line (AID 743292); settings: p53RE-bla HCT-116 viability, ATP luminescence, 16 h; series mostly up to 95 µM; further: nearly all actives have a fitted effect of over 55% in size
# Procedure, shortened: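 Viability of compound-treated p53RE-bla HCT-116 cells is taken from ATP-dependent luciferase luminescence. Treatment lasts 16 h at 37 C after a 5 h settling period; detection follows 30 min at room temperature.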
# Peroxisome proliferator-activated receptor alpha (Homo sapiens), sequence (Q07869 whole entry, looked up): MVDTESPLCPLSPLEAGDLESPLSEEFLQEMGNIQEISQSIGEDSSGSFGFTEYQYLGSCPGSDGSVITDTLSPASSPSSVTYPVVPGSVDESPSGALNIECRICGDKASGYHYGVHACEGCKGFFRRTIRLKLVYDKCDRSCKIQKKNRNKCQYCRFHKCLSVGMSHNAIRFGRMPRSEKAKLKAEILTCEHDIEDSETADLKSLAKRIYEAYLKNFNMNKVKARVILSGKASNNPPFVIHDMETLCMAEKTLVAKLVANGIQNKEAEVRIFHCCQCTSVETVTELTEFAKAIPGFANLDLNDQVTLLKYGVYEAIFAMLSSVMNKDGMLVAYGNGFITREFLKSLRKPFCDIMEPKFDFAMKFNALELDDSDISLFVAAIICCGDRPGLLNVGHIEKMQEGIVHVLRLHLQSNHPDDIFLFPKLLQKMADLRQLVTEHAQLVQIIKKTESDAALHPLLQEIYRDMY
compound,measurement,setting,value
CCC(Cl)CC(Cl)C(Cl)C(Cl)C(Cl)C(C)Cl (stereo not given),Potency,[1],> 92 µM
same,Potency,[2],> 92 µM
same,Potency,[3],inactive
same,Potency,[4],inactive
same,Potency,[5],inactive
same,Potency,[6],inactive
same,outcome,[7],inactive
same,outcome,[8],inactive
same,outcome,[9],inactive
same,caspase-3 activation,[10],5.41%
same,Potency,[11],inactive
same,Potency,[12],inactive
same,Potency,[13],inactive
same,outcome,[14],inactive
same,Potency,[15],inactive
same,Potency,[16],inactive
same,Potency,[17],inactive
same,Potency,[18],inactive
same,max response,[19],-3.58%
same,Potency,[20],inactive
C=CC(C)(O)CCCC(C)CCCC(C)CCCC(C)C (stereo not given),Potency,[1],> 92 µM
same,Potency,[2],> 92 µM
same,Potency,[3],inactive
same,Potency,[4],inactive
same,Potency,[5],inactive
same,Potency,[6],inactive
same,outcome,[7],inactive
same,outcome,[8],inactive
same,outcome,[9],inactive
same,caspase-3 activation,[10],1.05%
same,Potency,[11],inactive
same,Potency,[12],inactive
same,Potency,[13],inactive
same,outcome,[14],inactive
same,Potency,[15],inactive
same,Potency,[16],inactive
same,Potency,[17],inactive
same,Potency,[18],inactive
same,max response,[19],2.41%
same,Potency,[20],inactive
CC(C)COC(=O)COc1cc(Cl)c(Cl)cc1Cl,Potency,[1],> 92 µM
same,Potency,[2],> 92 µM
same,Potency,[3],inactive
same,Potency,[4],inactive
same,Potency,[5],inactive
same,Potency,[6],inactive
same,outcome,[7],inactive
same,outcome,[8],inactive
same,outcome,[9],inactive
same,caspase-3 activation,[10],3.66%
same,Potency,[11],inactive
same,Potency,[12],inactive
same,Potency,[13],inactive
same,outcome,[14],inactive
same,Potency,[15],inactive
same,Potency,[16],inactive
same,Potency,[17],inactive
same,Potency,[18],inactive
same,max response,[19],9.61%
same,Potency,[20],inactive
COc1ccc([N+](=O)[O-])cc1N,Potency,[1],> 92 µM
same,Potency,[2],> 92 µM
same,Potency,[3],inactive
same,Potency,[4],inactive
same,Potency,[5],inactive
same,Potency,[6],inactive
same,outcome,[7],inactive
same,outcome,[8],inactive
same,outcome,[9],inactive
same,caspase-3 activation,[10],-2.76%
same,Potency,[11],inactive
same,Potency,[12],inactive
same,Potency,[13],inactive
same,outcome,[14],inactive
same,Potency,[15],inactive
same,Potency,[16],inactive
same,Potency,[17],inactive
same,Potency,[18],inactive
same,max response,[19],-6.59% and -0.402%
same,Potency,[20],inactive
CCOc1ccc2nc(N)sc2c1,Potency,[1],> 92 µM
same,Potency,[2],> 92 µM
same,Potency,[3],inactive
same,Potency,[4],inactive
same,Potency,[5],inactive
same,Potency,[6],inactive
same,outcome,[7],inactive
same,outcome,[8],inactive
same,outcome,[9],inactive
same,caspase-3 activation,[10],2.81%
same,Potency,[11],inactive
same,Potency,[12],inactive
same,Potency,[13],inactive
same,outcome,[14],inactive
same,Potency,[15],inactive
same,Potency,[16],inactive
same,Potency,[17],inactive
same,Potency,[18],inactive
same,max response,[19],-0.23%
same,Potency,[20],inactive
O=C(O)c1ccc([N+](=O)[O-])cc1,Potency,[1],> 92 µM
same,Potency,[2],> 92 µM
same,Potency,[3],inactive
same,caspase-3 activation,[4],85.2% (active)
same,Potency,[5],inactive
same,Potency,[6],inactive
same,outcome,[7],inactive
same,outcome,[8],inactive
same,outcome,[9],inactive
same,caspase-3 activation,[10],10.3%
same,Potency,[11],inactive
same,Potency,[12],inactive
same,Potency,[13],inactive
same,outcome,[14],inactive
same,Potency,[15],inactive
same,Potency,[16],inactive
same,Potency,[17],inactive
same,Potency,[18],inactive
same,max response,[19],-2.26% and 0.632%
same,Potency,[20],inactive
